# Records with an inconclusive call do not appear. A structure can be active in one record and inactive in another. Active and inactive are the calls of the source. The calls were made as follows, unless noted: active = hit-call score of the fitted dose curve at least 0.9, where 1 is the maximum; inconclusive = response in the unintended direction; inactive = score below 0.9.
# Target: human Thyroid hormone Receptor beta (TRb), THRB (gene 7068) (UniProt P10828)
# Experiment: ATG_hTRb_XSP2: Attagene TRANS-FACTORIAL Multi-Species (XSP2) HepG2 Assay for human Thyroid hormone Receptor beta (TRb) (AID 2283840);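 also: actives raise reporter mRNA so potency reflects agonist-like gain of signal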
# Conditions: not given
# Procedure: ATG_XSP2_multi-species_TRANS is a cell-based, multiplexed assay created by modifying the existing Attagene TRANS-FACTORIAL system to include a panel of nuclear receptors from some or all the following species: human (Homo sapiens), mouse (Mus musculus), frog (Xenopus laevis), zebrafish (Danio rerio), chicken (Gallus gallus), and turtle (Chrysemys picta). The ECOTOX-FACTORIAL format uses HepG2, a human liver cell line, with measurements taken at 24 hours after chemical dosing in a 24-well plate. Xsp2 included 3 nM 6-alpha-fluorotestosterone and 1.5 nM norgestrel to stimulate the androgen receptor.ATG_hTRb_XSP2 is one of 29 assay components measured or calculated from the ATG_XSP2_multi-species_TRANS assay. It is designed to make measurements of mRNA induction, a form of inducible reporter, as detected with fluorescence intensity signals by Reverse transcription polymerase chain reaction (RT-PCR) and Capillary electrophoresis technology.The assay endpoint ATG_hTRb_XSP2 was analyzed in the positive analysis fitting direction relative to DMSO as the negative control and baseline of activity. Using a type of inducible reporter, measures of mRNA for gain-of-signal activity can be used to understand the reporter gene at the transcription factor-level as they relate to the gene TR. Furthermore, this assay endpoint can be referred to as a primary readout, because this assay has produced multiple assay endpoints where this one serves a reporter gene function. To generalize the intended target to other relatable targets, this assay endpoint is annotated to the nuclear receptor intended target family, where the subfamily is non-steroidal.
# Human liver HepG2 cells are transiently transfected with multiple reporter transcription units (MRTUs) in 6-well plates using FuGene 6 reagent (Roche; 3 ml FuGene/1 mg DNA). The MRTU constructs are regulated by a cis-regulating element (promoter). […] A major difference between the CIS and TRANS system is that in CIS activities of endogenous TFs are measured, whereas the TRANS assay evaluates changes in activities of exogenous, chimeric NR-Gal4 proteins. […] At the end of 24 hour incubation, total RNA was isolated using TriZol reagent (Invitrogen). The isolated RNA is then reverse-transcribed using oligo(dT) primer and Mo-MLV reverse transcriptase (Invitrogen) with DNAse I (Ambion) treatment for 30 min. The one-tenth of the produced cDNA was amplified by PCR using Taq DNA polymerase (Invitrogen) and two reporter sequence-specific primers. The PCR products were fluorescently labeled by primer extension with 6-arboxyfluorescein (6-FAM) 5'-labeled reporter sequence-specific primer (2 min at 95 C, 20 s at 68 C and 10 min at 72 C) and these products were digested with 5U of HpaI (New England Biolabs) for 2h at 37 C. The fragments were purified using Qiaquick PCR columns (Qiagen), analyzed on an ABI 3130xL genetic analyzer (Applied Biosystems) with peak positions identified by using a set of X-rhodamine (ROX)-labeled MapMarker1000 molecular weight standards (BioVentures). The raw capillary electrophoresis data was processed using Attagraph software (Attagene).
# human Thyroid hormone Receptor beta (TRb), THRB (gene 7068), sequence (P10828 whole entry, looked up): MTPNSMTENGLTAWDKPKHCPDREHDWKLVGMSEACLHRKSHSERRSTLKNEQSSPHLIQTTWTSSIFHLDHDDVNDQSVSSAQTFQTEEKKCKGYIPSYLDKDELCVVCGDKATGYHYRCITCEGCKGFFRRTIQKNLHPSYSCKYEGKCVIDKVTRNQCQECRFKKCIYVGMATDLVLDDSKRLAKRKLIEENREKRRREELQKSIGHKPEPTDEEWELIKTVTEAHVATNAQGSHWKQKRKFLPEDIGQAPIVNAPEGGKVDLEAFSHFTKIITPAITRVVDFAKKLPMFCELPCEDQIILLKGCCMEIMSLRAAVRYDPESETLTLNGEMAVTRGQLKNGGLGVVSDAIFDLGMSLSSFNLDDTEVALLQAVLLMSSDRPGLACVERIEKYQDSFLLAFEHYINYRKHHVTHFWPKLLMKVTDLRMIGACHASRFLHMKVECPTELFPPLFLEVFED
SMILES,AC50,outcome
O=c1cc(-c2ccc(O)cc2)oc2cc(O)cc(O)c12,7.81 µM (active),inactive
CC/C(=C(\c1ccccc1)c1ccc(OCCN(C)C)cc1)c1ccccc1,–,inactive
CCCCCCCCOC(=O)c1ccc(O)cc1,–,inactive
C#C[C@]1(O)CC[C@H]2[C@@H]3CCc4cc(O)ccc4[C@H]3CC[C@@]21C,0.0262 µM (active),–
CCCCCC(=O)O[C@]1(C(C)=O)CC[C@H]2[C@@H]3CCC4=CC(=O)CC[C@]4(C)[C@H]3CC[C@@]21C,–,inactive

# System: Sodium/Iodide Symporter (NIS), SLC5A5 (gene 6528)
# Experiment: CPHEA_Stoker_NIS_Inhibition_RAIU: CPHEA's Radioactive Iodide Uptake (RAIU) Assay for Sodium/Iodide Symporter (NIS) Inhibition, Stoker and Laws Labs (AID 2283841)
# Conditions: not given
# Summary of the method: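 HEK293T cells stably expressing human NIS (hNIS-HEK293T-EPA) were exposed to test chemicals at 0.001–100uM (0.5% final DMSO) with 125I at a final 329pM in HBSS/10mM HEPES pH 7.4. After 2 hours at room temperature and ice-cold washes, intracellular 125I was counted as CPM and normalized to DMSO wells.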
SMILES,outcome,AC50
CCCCCCOc1ccc(O)cc1,inactive,–
C=C(C)C(=O)OCCC(F)(F)C(F)(F)C(F)(F)C(F)(F)C(F)(F)C(F)(F)C(F)(F)C(F)(F)F,inactive,–
O=c1cc(-c2ccc(O)cc2)oc2cc(O)cc(O)c12,inactive,–
[Na+],–,5.73 µM (active)
O=C(OCc1ccccc1)c1ccccc1O,–,9.92 µM (active)
CCCCCC1CCC(=O)O1 (stereo not given),inactive,–
CCCCCCCCCCCCOCCOS(=O)(=O)O,–,9.92 µM (active)
CC/C(=C(\c1ccccc1)c1ccc(OCCN(C)C)cc1)c1ccccc1,inactive,–
CC(=O)OC(C)(C)C,inactive,–
CCC(C)COC(=O)CC(C)C (stereo not given),inactive,–
COC(=O)C(C)Oc1ccc(Oc2ncc(C(F)(F)F)cc2Cl)cc1 (stereo not given),inactive,–
O=S(=O)(O)C(F)(F)C(F)(F)OC(F)(F)C(F)(F)F,inactive,–
O=C(O)C(F)(F)OC(F)(F)C(F)(F)OC(F)(F)C(F)(F)C(F)(F)C(F)(F)F,inactive,–
C#C[C@]1(O)CC[C@H]2[C@@H]3CCc4cc(O)ccc4[C@H]3CC[C@@]21C,inactive,–
CC(=O)N(C)C,inactive,–
CCCCCC(=O)O[C@]1(C(C)=O)CC[C@H]2[C@@H]3CCC4=CC(=O)CC[C@]4(C)[C@H]3CC[C@@]21C,inactive,–
CCCCCCCCCO,inactive,–
c1ccc(Cc2ccccc2)cc1,inactive,–
O=C(O)C(F)(F)C(F)(F)C(F)(F)C(F)(F)C(F)(F)C(F)(F)C(F)(F)C(F)F,–,18.4 µM (active)
CC(=O)C1=C(C)[C@@H]2C[C@@]3(C1)[C@H](C)CC[C@H]3C2(C)C,inactive,–

# System: not listed separately
# Experiment: CPHEA_Stoker_NIS_Cytotoxicity: Cytotoxicity Assessment for CPHEA's Radioactive Iodide Uptake (RAIU) Assay for Sodium/Iodide Symporter (NIS) Inhibition, Stoker and Laws Labs (AID 2283897);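 as to AC50: active means loss of ATP signal versus DMSO meaning cytotoxicity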
# Conditions: not given
# Summary of the method: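 hNIS-HEK293T-EPA human kidney cells were exposed for 2 hours at room temperature to test chemicals (0.001–100uM, 0.5% final DMSO) in HEPES-buffered HBSS, pH 7.4. Viability was read as ATP content by luciferase bioluminescence, loss of signal versus DMSO.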
SMILES,outcome,AC50
CCCCCCOc1ccc(O)cc1,inactive,–
O=c1cc(-c2ccc(O)cc2)oc2cc(O)cc(O)c12,inactive,–
[Na+],inactive,–
O=C(OCc1ccccc1)c1ccccc1O,inactive,–
CCCCCC1CCC(=O)O1 (stereo not given),inactive,–
O=C(c1ccc(OCCN2CCCCC2)cc1)c1c(-c2ccc(O)cc2)sc2cc(O)ccc12,–,9.92 µM (active)
CCCCCCCCCCCCOCCOS(=O)(=O)O,inactive,–
CC/C(=C(\c1ccccc1)c1ccc(OCCN(C)C)cc1)c1ccccc1,inactive,36.2 µM (active)
CC(=O)OC(C)(C)C,inactive,–
COC(=O)C(C)Oc1ccc(Oc2ncc(C(F)(F)F)cc2Cl)cc1 (stereo not given),inactive,–
CCCCCCCCCOS(=O)(=O)O,inactive,–
C#C[C@]1(O)CC[C@H]2[C@@H]3CCc4cc(O)ccc4[C@H]3CC[C@@]21C,inactive,–
CCCCCC(=O)O[C@]1(C(C)=O)CC[C@H]2[C@@H]3CCC4=CC(=O)CC[C@]4(C)[C@H]3CC[C@@]21C,inactive,–
CCCCCCCCCO,inactive,–
c1ccc(Cc2ccccc2)cc1,inactive,–
CCCCCCCCOS(=O)(=O)O,inactive,–
CC(=O)C1=C(C)[C@@H]2C[C@@]3(C1)[C@H](C)CC[C@H]3C2(C)C,inactive,–

# Read-out: not listed separately
# Experiment: CEETOX_H295R_OHPREG_noMTC: CeeTox H295R High-throughput Steroidogenesis Assay for OH-Pregnenolone (OHPREG), maximum tolerated concentration (MTC) filtered results only (AID 2283912; active = hit-call score of the fitted dose curve at least 0.9, where 1 is the maximum; inactive = score below 0.9)
# Conditions: actives raise or lower the signal
# Summary of the method: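 H295R cells prestimulated 48 h with 10 uM forskolin, then exposed 48 h to compound (0.1% DMSO). 17alpha-hydroxypregnenolone in medium measured by MTBE extraction and HPLC-MS/MS; bidirectional fit vs DMSO, concentrations not MTT/MTC-filtered.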
SMILES,outcome,AC50
CCCCCC1C(=O)CCC1CC(=O)OC (stereo not given),inactive,–
CC(=O)OC/C=C(C)/C=C/C=C(C)/C=C/C1=C(C)CCCC1(C)C,inactive,–
COc1cc(OC)c2ccc(=O)oc2c1,inactive,–
COC(=O)c1cccc(C(=O)OC)c1,inactive,–
COC(=O)C(C)Oc1ccc(Oc2ncc(C(F)(F)F)cc2Cl)cc1 (stereo not given),–,14.1 µM (active)
COC(=O)c1ccc(C(=O)OC)cc1,inactive,–
CCCCCCCCCCOC(=O)c1ccccc1C(=O)OCCCCCCCC,–,41.3 µM (active)

# Read-out: not listed separately
# Experiment: CEETOX_H295R_OHPROG_noMTC: CeeTox H295R High-throughput Steroidogenesis Assay for OH-Progesterone (OHPROG), maximum tolerated concentration (MTC) filtered results only (AID 2283914; active = hit-call score of the fitted dose curve at least 0.9, where 1 is the maximum; inactive = score below 0.9)
# Conditions: actives raise or lower the signal
# Summary of the method: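 H295R cells prestimulated 48 h with 10 uM forskolin, then exposed 48 h to chemical (0.1% DMSO final). 17alpha-hydroxyprogesterone in medium quantified by HPLC-MS/MS after MTBE extraction; bidirectional fitting versus DMSO, concentrations not MTC-filtered.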
SMILES,outcome,AC50
CCCCCC1C(=O)CCC1CC(=O)OC (stereo not given),inactive,–
CC(=O)OC/C=C(C)/C=C/C=C(C)/C=C/C1=C(C)CCCC1(C)C,inactive,–
COC(=O)c1cccc(C(=O)OC)c1,inactive,–
COC(=O)C(C)Oc1ccc(Oc2ncc(C(F)(F)F)cc2Cl)cc1 (stereo not given),–,1.86 µM (active)
COC(=O)c1ccc(C(=O)OC)cc1,inactive,–
CCCCCCCCCCOC(=O)c1ccccc1C(=O)OCCCCCCCC,–,40.4 µM (active)

# Read-out: not listed separately
# Experiment: CEETOX_H295R_ANDR_noMTC: CeeTox H295R High-throughput Steroidogenesis Assay for Androstenedione (ANDR), maximum tolerated concentration (MTC) filtered results only (AID 2283915; active = hit-call score of the fitted dose curve at least 0.9, where 1 is the maximum; inactive = score below 0.9)
# Conditions: actives raise or lower the signal
# Summary of the method: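 H295R cells, passage 10 or below, prestimulated 48 h with 10 uM forskolin, then exposed 48 h to chemical in 0.1% DMSO. Medium androstenedione extracted with MTBE, quantified by HPLC-MS/MS; concentrations not MTC-filtered; bidirectional fit versus DMSO.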
SMILES,outcome,AC50
COc1cc(OC)c2ccc(=O)oc2c1,inactive,–
COC(=O)c1cccc(C(=O)OC)c1,inactive,–
CCCCCCCCCCOC(=O)c1ccccc1C(=O)OCCCCCCCC,–,44 µM (active)

# From PubChem BioAssay (EPA / NIEHS)
